Many of the other results were omitted from the sample, so hits are more common in it than they were.
GluA2 TARP mod: modulators of GluA2-stargazin AMPA receptor complexes, primary screen, cell-based, membrane potential dye. actives 3.5% (n = 40,000). calls only at 30 µM. HEK293 GluA2+stargazin, membrane potential dye (FDSS), glutamate EC50; hits were called plate by plate, in both directions. AID 1259245, 2017;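 active = any of four per-well response measures lying three or more SD from its plate-wide compound average, in either direction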
Target sequence (O88602 whole entry, looked up): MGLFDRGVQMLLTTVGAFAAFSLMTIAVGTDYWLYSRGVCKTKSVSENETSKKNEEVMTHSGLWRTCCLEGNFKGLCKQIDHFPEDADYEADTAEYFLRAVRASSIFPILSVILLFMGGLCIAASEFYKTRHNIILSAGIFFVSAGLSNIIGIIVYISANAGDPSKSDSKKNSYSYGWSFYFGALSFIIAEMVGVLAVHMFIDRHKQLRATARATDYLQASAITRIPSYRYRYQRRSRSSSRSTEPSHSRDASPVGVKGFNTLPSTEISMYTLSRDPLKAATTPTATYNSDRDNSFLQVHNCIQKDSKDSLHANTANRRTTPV
Target sequence (P19491 whole entry, looked up): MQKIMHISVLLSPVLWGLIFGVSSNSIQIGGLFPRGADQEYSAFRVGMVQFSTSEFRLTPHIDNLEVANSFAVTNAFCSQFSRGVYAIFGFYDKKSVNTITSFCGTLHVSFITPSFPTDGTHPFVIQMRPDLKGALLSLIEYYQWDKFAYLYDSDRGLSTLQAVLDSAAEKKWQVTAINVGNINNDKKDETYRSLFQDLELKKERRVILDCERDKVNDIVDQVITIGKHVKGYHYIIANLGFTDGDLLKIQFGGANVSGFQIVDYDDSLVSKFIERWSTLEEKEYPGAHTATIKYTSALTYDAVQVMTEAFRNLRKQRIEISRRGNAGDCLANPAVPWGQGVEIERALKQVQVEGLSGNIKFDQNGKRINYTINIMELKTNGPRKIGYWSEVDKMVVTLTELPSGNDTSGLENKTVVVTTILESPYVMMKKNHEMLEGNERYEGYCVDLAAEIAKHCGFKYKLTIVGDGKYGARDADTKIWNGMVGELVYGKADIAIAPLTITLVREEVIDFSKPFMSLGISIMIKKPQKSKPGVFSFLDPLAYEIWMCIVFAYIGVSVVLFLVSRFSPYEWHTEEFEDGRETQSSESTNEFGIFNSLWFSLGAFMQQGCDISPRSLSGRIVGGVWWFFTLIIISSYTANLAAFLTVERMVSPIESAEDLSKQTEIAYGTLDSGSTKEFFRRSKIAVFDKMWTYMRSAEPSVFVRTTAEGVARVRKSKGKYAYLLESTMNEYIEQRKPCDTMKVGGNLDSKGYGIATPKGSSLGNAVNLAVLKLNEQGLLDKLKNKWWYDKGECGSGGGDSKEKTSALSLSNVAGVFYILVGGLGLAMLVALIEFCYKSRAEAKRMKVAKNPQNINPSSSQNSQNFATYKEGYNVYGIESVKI
GIRK2 activator: activators of NPY4-receptor-primed GIRK2 channels, summary, cell-based, HEK293, thallium flux; AID 1259324, 2017; G protein-activated inward rectifier potassium channel 2 (Homo sapiens), P48051; HEK293 GIRK2/NPY4 cells, thallium flux fluorescence; 34,000 tested, under 10 active; activation (% efficacy), % for hits at 37.5 µM;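 active = primary screen hit, no activity in plain HEK293 cells, and in GIRK2-only cells above 5% efficacy rising with concentration; inactive = the rest, including fluorescent compounds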;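 also: efficacy is normalized control-subtracted fluorescence 15 s after thallium addition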
Numbers without * were called inactive; i = inactive; . = no result shown; + = active, no number.

SMILES	GluA2 TARP mod	GIRK2 activator
Cc1cc(C)c2c(n1)nn1c(NCCN(C)C)cc(C)nc21	+	i
CCCc1nnsc1C(=O)Nc1ccc2c(c1)CN(C(=O)c1ccco1)CC2	i	i
O=C(CC(c1ccccc1)c1ccccc1)NCC(O)Cc1ccccc1 (stereo not given)	i	i
COC(=O)c1ccccc1NC1=C/C(=N/S(=O)(=O)c2ccc(F)cc2)c2ccccc2C1=O	+	.
CC(C)S(=O)(=O)c1ccc(C(=O)Nc2ccc(-c3nc4ccccc4[nH]3)cc2)cc1	i	i
COc1c2c(cc3c1C(CC(=O)c1ccccc1)N(C)CC3)OCO2 (stereo not given)	+	.
COC(=O)c1cccc(NC(=O)c2nnn(-c3ccccc3F)c2C)c1	+	i
CCCn1c(C2CC(=O)N(C(C)(C)C)C2)nc2ccccc21 (stereo not given)	i	.
O=C(Nc1c2c(nn1-c1cccc(Cl)c1)CS(=O)(=O)C2)C(=O)N1CCOCC1	i	i
O=C(Nc1ccc(S(=O)(=O)NC2CCCCC2)cc1)C1CCCO1 (stereo not given)	+	i
O=C(Cn1c(=O)oc2ccccc21)NCC(O)(c1ccccc1)C1CC1 (stereo not given)	i	.
COc1ccc(S(=O)(=O)NCC2CCN(C(C)C)CC2)cc1OC	i	i
O=C1CC(NC(=O)c2ccccc2Oc2ccccc2)CN1 (stereo not given)	+	.
COc1ccccc1N1CCN(S(=O)(=O)CCNC(=O)c2ccccc2)CC1	i	.
Cc1cc(-c2nnc(NC(=O)c3cc4ccccc4o3)o2)nn1C	i	i
O=C(CCc1csc(NS(=O)(=O)c2ccccc2)n1)Nc1ccc(OC(F)(F)F)cc1	i	i
COc1cccc(C(=O)Nc2nnc(CC(C)C)s2)c1	i	.
CC(C)n1ccc(C(=O)Nc2nc(-c3ccc(C#N)cc3)cs2)n1	i	i
Cc1cc(C)n(CCNC(=O)C(=O)NCCc2ccccc2)n1	i	i
Cc1nc(Sc2nc(C)nc3sc4c(c23)CCC4)c2c3c(sc2n1)CCC3	i	.
CCCc1ccc(S(=O)(=O)NCC2CCN(Cc3ccco3)CC2)cc1	+	i
CC(=O)N1CCc2c(sc(NC(=O)c3ccccc3)c2-c2nc3ccccc3s2)C1	i	.
CCOC(=O)c1csc(NC(=O)CCS(=O)(=O)c2ccc(OC)cc2)n1	i	i
CCN1CCN(c2nc3c(c(=O)n(C)c(=O)n3C)n2CCCOc2ccccc2)CC1	+	.
CCSc1ccccc1C(=O)NCC1(c2ccc(OC)cc2)CCCC1	+	i
SMILES	GluA2 TARP mod	GIRK2 activator
CC1CCN(c2ccc(N3CCN(C(=O)c4cccs4)CC3)nn2)CC1	i	i
O=C(CN1C(=O)CCC1=O)NCC1CCN(S(=O)(=O)C2CC2)CC1	i	i
O=C(NCC1CCN(C(=O)/C=C/c2ccco2)CC1)Nc1cccc(Cl)c1	i	i
O=C(Cc1c[nH]c2ccccc12)N1CCN(c2cc(-c3cccnc3)[nH]n2)CC1	.	i
COc1ccc(NC(=O)Cn2c(C)cc(C)c(-c3nc(-c4ccc(Cl)cc4)no3)c2=O)cc1	i	.
CC(C)S(=O)(=O)c1ccc(C(=O)Nc2sc3c(c2C(N)=O)CCCC3)cc1	i	i
O=C1c2ccccc2C(O)(Cc2ccccc2)N1C(c1ccccc1)c1ccccc1 (stereo not given)	+	.
CCS(=O)(=O)c1cccc(C(=O)N(CCN2CCOCC2)c2nc3c(C)c(C)ccc3s2)c1	+	.
COc1ccc(CCNC(=O)CC2CCCCN2S(=O)(=O)c2ccc(F)cc2)cc1 (stereo not given)	+	.
COC(=O)c1ccc2c(=O)n(Cc3ccc(C(=O)NC4CCCC4)cc3)c(=S)[nH]c2c1	i	i
COc1ccc(/C=C/c2nc3ccccc3s2)cc1S(=O)(=O)N1CCCCC1	+	.
Cc1ccnc(Nc2ccc(N3CCN(S(=O)(=O)c4ccc(F)cc4)CC3)nn2)c1	.	i
COc1cc(C)c(Cl)cc1S(=O)(=O)NC(C)(C)C	i	.
CSc1ccccc1NC(=O)Cc1cc(-c2ccc(F)cc2)on1	i	i
CN1CCOc2ccc(NC(=O)c3ccno3)cc2C1=O	i	i
CC(=O)N1CCN(c2c(C)cnc3c2c(=O)n(CC(=O)NCC2CCCO2)c(=O)n3C)CC1 (stereo not given)	i	.
CCOC(=O)N1CCc2c(sc(NC(=O)c3ccnn3CC)c2C(=O)OC)C1	+	i
Cc1cc(C)c(-c2ccc(SCC(=O)NCc3ccc4c(c3)OCO4)nn2)cc1C	+	i
Cc1ccc(S(=O)(=O)c2nc(-c3ccccc3C)oc2N2CCC(C(N)=O)CC2)cc1	i	i
Cc1ccc([N+](=O)[O-])cc1S(=O)(=O)NC1CC(C)(C)NC(C)(C)C1	+	.
COc1cc(OC)cc(C(=O)Nc2nnc(-c3cc(C)n(C)n3)o2)c1	+	i
